PubChem BioAssay (EPA / NIEHS)
Records with an inconclusive call do not appear. Calls of active or inactive are those of the source. How the source made its calls, unless noted: active means hit-call score of the fitted dose curve at least 0.9, where 1 is the maximum; inactive means score below 0.9.

How the values were obtained:
[1] = CCTE_Harrill_HTTr_Viability_MCF7: CCTE's 6-hour Cell Viability Assessment for the High-Throughput Transcriptomics (HTTr) Platform, in MCF-7 cells cultured in DMEM + 10% fetal bovine serum, Harrill Lab (AID 2284010)
Method in brief: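 Propidium iodide exclusion, imaged by high-content analysis, gauged viability after a six-hour exposure across eight concentrations. Cells were MCF-7 grown in DMEM with 10% fetal bovine serum; fits run in both directions against DMSO.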

[2] = CCTE_Harrill_HTTr_Apoptosis_MCF7: CCTE's 6-hour Apoptosis Assessment for the High-Throughput Transcriptomics (HTTr) Platform, in MCF-7 cells cultured in DMEM + 10% fetal bovine serum, Harrill Lab (AID 2284011)
Method in brief: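 Apoptosis in MCF-7 cells grown in DMEM with 10% fetal bovine serum was scored after a six hour exposure by high content imaging of caspase-3/7 activation (CellEvent Caspase 3/7 Green), with DMSO serving as negative control and baseline.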

[3] = CCTE_Harrill_HTTr_CellCount_MCF7: CCTE's Cell Proliferation Assessment for the High-Throughput Transcriptomics (HTTr) Platform, Harrill Lab (AID 2284012; active means hit-call score of the fitted dose curve at least 0.9, where 1 is the maximum;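 further: cells exposed to compound for six hours; intended direction is loss of nuclei count meaning fewer cells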)
Method in brief: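 Cell count from high-content imaging of Hoechst-labeled nuclei serves as viability/growth readout. Chemicals were applied to MCF-7 cells in eight concentrations for six hours, with fitting in both directions relative to DMSO.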

Row | SMILES | outcome [1] | outcome [2] | outcome [3] | AC50 [1]
1 | CC(C)C1CCC(Cc2ccc(Cl)cc2)C1(O)Cn1cncn1 (centres undefined) | inactive | inactive | inactive | 
2 | C[C@@H](Oc1ccc(Cl)cc1Cl)C(=O)O | inactive | inactive | inactive | 
3 | NC(=O)O | inactive | inactive |  | 
4 | CCC(=O)c1ccccc1 | inactive | inactive |  | 
5 | COP(=S)(OC)Oc1ccc(Sc2ccc(OP(=S)(OC)OC)cc2)cc1 | inactive | inactive |  | 
6 | Cc1ccc2ccccc2c1C | inactive | inactive |  | 
7 | BrCCBr | inactive | inactive |  | 
8 | CN(C)N=O | inactive | inactive | inactive | 
9 | [O-][Cl+2]([O-])O | inactive | inactive | inactive | 
10 | CN(C)P(=O)(N(C)C)N(C)C | inactive | inactive |  | 
11 | COc1ccccc1OC | inactive | inactive |  | 
12 | CC(C)c1cccc(C(C)C)c1O | inactive | inactive | inactive | 
13 | Cl/C=C/Cl | inactive | inactive |  | 
14 | Nc1cccc2ccccc12 |  | inactive | inactive | 37.4 µM (active)
15 | CNC(=O)O/N=C/C(C)(C)S(C)=O (centres undefined) | inactive | inactive |  | 
16 | CCc1ccccc1C | inactive | inactive | inactive | 
17 | C[C@H]1CCCC(=O)CCC/C=C/c2cc(O)cc(O)c2C(=O)O1 | inactive | inactive | inactive | 
18 | P.[In] | inactive | inactive | inactive | 
19 | Oc1c(I)cc(I)cc1I | inactive | inactive | inactive | 
20 | ClC1=C(Cl)[C@]2(Cl)[C@H]3[C@H]([C@H]4C=C[C@H]3C4)[C@@]1(Cl)C2(Cl)Cl | inactive | inactive | inactive | 
21 | C[C@@H]1C[C@@H]([C@H](O)CC2CC(=O)NC(=O)C2)C(=O)[C@@H](C)C1 | inactive | inactive | inactive | 
